This is a sample that favours compounds with a hit; in the whole collection about 0.44% have one here.
ABCB6 inh 2 – ABCB6 transporter inhibitors, primary screen, K562-ABCB6 cells, flow cytometry, MLPCN library; fluorescence ratio to DMSO, % at 10 µM; K562-ABCB6 porphyrin accumulation, 1 h; hits give low values; AID 602162, 2011; 360,000 tested, 0.19% active;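 active means fluorescence ratio to DMSO below 75%, the collection mean minus 3 SD; inconclusive means too few cells collected in the well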;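 further: signal is porphyrin accumulated inside mitochondria; lower ratio means ABCB6 inhibition with less porphyrin fluorescence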
GASC-1 inh – inhibitors of GASC-1 histone demethylase, primary screen, biochemical, fluorescence, DELFIA europium; inhibition, % at 2.35 µM; GST-JMJD2C(1-420) H3K9me3 demethylation; 330,000 tested, 0.069% active; Lysine-specific demethylase 4C (Homo sapiens), Q9H3R0; AID 2099, 2009;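 active means more than half of a compound's replicate wells show inhibition beyond 50%, single wells judged on their own value; inconclusive means some, but no more than half, of replicates pass 50% inhibition; inactive means no replicate passes 50% inhibition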;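 further: signal counts dimethyl H3K9 product captured on neutravidin plate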
Target sequence (Q9H3R0 1-420 limits assumed): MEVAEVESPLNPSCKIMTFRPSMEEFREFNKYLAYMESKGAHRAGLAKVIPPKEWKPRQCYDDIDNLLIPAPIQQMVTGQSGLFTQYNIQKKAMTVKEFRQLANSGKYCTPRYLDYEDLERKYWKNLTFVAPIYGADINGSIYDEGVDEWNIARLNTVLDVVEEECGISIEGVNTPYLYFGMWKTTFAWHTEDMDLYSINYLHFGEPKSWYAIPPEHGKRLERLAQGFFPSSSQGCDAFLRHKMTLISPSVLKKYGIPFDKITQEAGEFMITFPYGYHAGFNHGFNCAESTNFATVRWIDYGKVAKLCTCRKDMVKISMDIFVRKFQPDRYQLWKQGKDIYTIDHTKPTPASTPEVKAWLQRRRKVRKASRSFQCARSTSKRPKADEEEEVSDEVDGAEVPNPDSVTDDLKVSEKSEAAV
PolyA inhibitor – polyadenylation inhibitors in yeast reporter cells, primary screen, luminescence, S. cerevisiae; S. cerevisiae SKY197-pL101 polyadenylation reporter, beta-gal luminescence; efflux-impaired pdr1/pdr3 knockout yeast; score 100 = 6 SD above DMSO; activity score, % at 12 µM; 300,000 tested, 0.02% active;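 active means lowest replicate activity score at least 50, where 100 means six control SD above control mean; inconclusive means lowest score under 50 but half or more replicates reach 50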;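 further: yeast exposed to compound for 9 h at 30 °C; higher score means more reporter readthrough which indicates perturbed polyadenylation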
VLA-4 inh – inhibition in human VLA-4 binding assay, primary screen, VLA-4 allosteric modulator project, MLPCN library, flow cytometry, VLA-4 expressing cells. Integrin alpha-4 (Homo sapiens), P13612. ligand binding flow cytometry. inhibition, % (about 7 µM as worked out from the volumes in the protocol). 330,000 tested, 0.2% active; in the data active means inhibition above about 50%
VLA-4 mod pick – retest of VLA-4 allosteric modulators, confirmation, cell-based, cherry-picked plates, U937, HUTS-21 LIBS antibody. shares compounds with VLA-4 inh. U937 cells, HUTS-21 LIBS mAb binding, flow cytometry; LDV ligand present at threefold Kd. inhibition, % at 6.7 µM. 1,300 tested, 2% active; in the data active means inhibition above about 40%
Hits are given with their value; i = inactive; ? = inconclusive; nt = not tested or not shown.

SMILES	ABCB6 inh 2	GASC-1 inh	PolyA inhibitor	VLA-4 inh	VLA-4 mod pick
CCOC(=O)c1c(C)[nH]c(C(=O)COC(=O)c2ccco2)c1C	i	i	nt	i	i
CCc1cccc2c(C#N)cn(CC(=O)NCc3ccco3)c12	i	i	i	i	nt
Cc1c(NC(=O)CN2CCN(C(=O)c3ccco3)CC2)c(=O)n(-c2ccccc2)n1C	i	i	i	i	i
Cc1c(NC(=O)COc2ncnc3c(Cl)cc(Cl)cc23)c(=O)n(-c2ccccc2)n1C	i	i	i	i	i
CC(C)(C)c1ccc(Cn2nnc3c(=O)[nH]c(C4CCCN(C(=O)Cc5cccs5)C4)nc32)cc1 (stereo not drawn)	i	i	i	i	nt
COc1ccc(N(CC(=O)NCCSCc2ccco2)S(=O)(=O)c2ccc(C)cc2)cc1	i	i	i	i	nt
Cc1cc(NC(=O)c2cc(S(=O)(=O)N3CCCCC3)ccc2C)no1	i	i	nt	i	nt
c1ccc(-c2ncnc3cc4n(c23)CCC4)cc1	i	i	i	61	i
CCOC(=O)N1CCN(Cc2nc3cc(NC(=O)CC(C)C)ccc3n2CC)CC1	i	i	i	51	i
CCOC(=O)c1c(C)[nH]c(C(=O)COC(=O)c2cnccn2)c1C	i	i	nt	i	i
CCOC(=O)N1CCN(Cc2nc3cc(NC(=O)CC(C)C)ccc3n2C)CC1	i	i	i	i	nt
COCCNC(=O)C(=O)NCC1OCCN1S(=O)(=O)c1ccc(F)cc1 (stereo not drawn)	i	i	i	i	nt
O=C(NC1CCCCC1)NC1CCN(S(=O)(=O)c2ccc3c(c2)OCCO3)CC1	i	i	i	i	nt
CCCC(=O)Nc1cccc(Oc2nc(C)cc(C)c2C#N)c1	i	i	i	89	i
Cc1nn2c(N3CCN(C)CC3)cc(C(C)(C)C)nc2c1-c1ccccc1	i	i	i	i	nt
Nc1c2nc(-c3ccccc3Cl)[nH]c(=O)c2nc(=O)n1-c1ccccc1	i	i	i	i	nt
O=C1CCN(CCCc2ccccc2)CCN1[C@H](CO)Cc1ccccc1	i	i	i	54	i
C/C(=N\O)c1c(O)cc(-c2ccccc2)n(-c2ccccc2)c1=O	i	i	i	i	nt
O=C(Nc1ccc(Cl)c(Cl)c1)Nc1ccccc1O	i	i	i	i	i
CCOc1cnn(-c2ccccc2)c(=O)c1Cl	i	i	i	i	i
CCOCCCNc1nc(C(F)(F)F)nc2c1nnn2Cc1ccccc1Cl	i	i	i	i	nt
CCN1CCN(CC(O)COc2ccc(C)c(C)c2)CC1 (stereo not drawn)	i	i	i	92	i
CCOc1ccc(C(=O)CSc2nnc(C3CC3)n2C)cc1	i	i	i	i	nt
CCOc1cccc(C2CC(=O)Nc3cc(OC)c(OC)cc32)c1 (stereo not drawn)	i	i	?	51	i
CCN(CC)C(=O)[C@H]1CC(CC(=O)NCc2ccc(OC)c(OC)c2)C(=O)N2CCc3c([nH]c4ccccc34)[C@]12C (stereo partly drawn)	i	i	nt	i	nt
SMILES	ABCB6 inh 2	GASC-1 inh	PolyA inhibitor	VLA-4 inh	VLA-4 mod pick
COc1ccc(C(=O)Nc2ccccc2C(=O)NC(Cc2ccc(O)cc2)C(=O)NNC(=O)c2ccccc2)cc1 (stereo not drawn)	i	i	i	i	nt
C=CCNc1nc(C(F)(F)F)nc2c1nnn2Cc1ccccc1Cl	i	i	i	70	i
COc1ccc(CNC(=O)C2CCC(CNc3c(N4CCC(C)CC4)c(=O)c3=O)CC2)cc1 (stereo not drawn)	i	i	i	i	nt
COc1cccc(C2CC(=O)Nc3cc(OC)c(OC)cc32)c1 (stereo not drawn)	i	i	i	i	i
O=C1NC2(CCC3(CC2)OCCO3)NN1c1ccc(Cl)cc1	i	i	i	i	nt
CCS(=O)(=O)c1ccc(N)cc1	i	i	i	58	i
COc1cc2c(=O)n(CCC(=O)NCC3CCCO3)c(=O)n(CC(=O)Nc3ccc(F)cc3)c2cc1OC (stereo not drawn)	i	i	i	i	nt
COc1cc2c(cc1OC)C(c1ccc(Br)cc1)CC(=O)N2 (stereo not drawn)	i	i	i	i	i
OCC1OC(n2cnc3c(NC4CCCCC4)ncnc32)C(O)C1O (stereo not drawn)	i	i	i	i	i
NS(=O)(=O)c1cc(C(=O)OCC(=O)Nc2ccc(Cl)cc2[N+](=O)[O-])ccc1Cl	i	i	i	52	i
COc1ccc(C(=O)N(CCc2ccccc2)Cc2ccccc2)c(OC)n1	i	i	i	i	i
COc1ccc(C(=O)NC(=S)NCc2ccc(-c3nc4ccccc4o3)cc2)cc1OC	i	i	i	i	nt
CCCCCN(C(=O)CCC(=O)OCc1ccccc1F)c1c(N)n(CCCC)c(=O)[nH]c1=O	i	i	i	i	nt
Cc1cc(C)cc(N(CC(=O)N2CCc3ccccc32)S(=O)(=O)c2c(C)noc2C)c1	i	i	i	i	i
O=C(CSc1nc2c(c(=O)[nH]1)CCC2)Nc1ccc(F)cc1	i	i	i	i	nt
CCOC(=O)c1c(C)[nH]c(C(=O)COC(=O)c2ccncc2)c1C	i	i	i	i	i
COc1cc(OC)c(C(=O)Nc2cc(S(=O)(=O)N3CCOCC3)ccc2N2CCN(C)CC2)cc1OC	i	nt	nt	nt	nt
Cc1ccc(C(=C2C3C=CC2C2C(=O)NC(=O)C32)c2ccc(C)cc2)cc1 (stereo not drawn)	i	i	i	56	i
COc1ccc(C(=O)Nc2ccccc2C(=O)NC(Cc2ccc(O)cc2)C(=O)NNC(=O)c2ccncc2)cc1 (stereo not drawn)	i	i	i	56	i
CCOC(=O)c1c(C)[nH]c(C(=O)COC(=O)C2CC2C)c1C (stereo not drawn)	i	i	i	i	i
COc1cc(OC)cc(C(=O)NC2=NCCS2)c1	i	i	i	i	nt
Cc1c(NC(=O)c2cc3ccccc3c(=O)s2)c(=O)n(-c2ccccc2)n1C	i	i	i	53	i
Cc1c(NC(=O)c2c(F)c(F)c(F)c(F)c2F)c(=O)n(-c2ccccc2)n1C	i	i	i	i	i
CCCCc1nc2n[nH]c(N)c2c2c1CCCC2	i	i	i	i	nt
Cc1c(NC(=O)c2cc(C(C)C)on2)c(=O)n(-c2ccccc2)n1C	i	i	i	nt	i
SMILES	ABCB6 inh 2	GASC-1 inh	PolyA inhibitor	VLA-4 inh	VLA-4 mod pick
Cc1nc2ccccc2c(=O)n1NC(=O)c1ccc(C(C)(C)C)cc1	i	i	i	i	nt
O=C1C2C3C=CC(C3=C(c3ccccc3)c3ccccc3)C2C(=O)N1CCO (stereo not drawn)	i	i	i	i	nt
CCCSc1nc2sc3c(c2c(=O)[nH]1)CC(C)(CC)OC3 (stereo not drawn)	i	i	i	i	nt
Nc1ccc(S(N)(=O)=O)cc1	i	i	i	i	nt
OC[C@H]1O[C@@H](n2cnc3c(NC4CCCC4)ncnc32)[C@H](O)[C@@H]1O	i	i	i	i	i
Cc1cc(C)n(CC(=O)N2CCCC(N3CCN(c4cccc(C(F)(F)F)c4)CC3)C2)n1 (stereo not drawn)	i	i	i	i	nt
